The experiment concerns the target RNA polymerase-associated protein LEO1 (UniProt Q8WVC0). Kind of experiment: other; cross-linking mass spectrometry; other.
On to “RNA polymerase-associated protein CTR9 homolog, Q6PD62”, for which the “listed as a hit” value is “yes”.
For Parafibromin, Q6P1J9, the “listed as a hit” value was “yes”.
The entry for “RNA polymerase II-associated factor 1 homolog, Q8N7H5” is “yes”.

Source of the values: publication PMC10954555.
